# Assay results: PubChem BioAssay (EPA / NIEHS)
# Results filed as inconclusive are left out. The source made the active and inactive calls. How the source made its calls, unless noted: active means hit-call score of the fitted dose curve at least 0.9, where 1 is the maximum; inactive means score below 0.9.
# Key:
# [1] = CCTE_Shafer_MEA_dev_firing_rate_mean: CCTE's Neural Network Formation Assay for Mean Firing Rate, Shafer Lab (AID 2284031)
# How it was run: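 Extracellular spike frequency, AUC over DIV 5–12 recordings, in rat cortical neuron MEA cultures dosed from plating; loss direction vs DMSO.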
# [2] = CCTE_Shafer_MEA_dev_per_burst_spike_percent: CCTE's Neural Network Formation Assay for Percent of Spikes in a Burst, Shafer Lab (AID 2284032)
# How it was run: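 Value is trapezoidal AUC over recordings on days 5, 7, 9 and 12 of the well-mean fraction of spikes falling in single-electrode bursts; rat cortical cultures exposed continuously from plating, treatment renewed DIV 5 and 9, fitted downward against DMSO.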
# [3] = target: Estrogen receptor (Homo sapiens) (UniProt P03372); experiment: CCTE_Deisenroth_AIME_384WELL_LUC_Active: CCTE's 384-well Estrogen Receptor Transactivation Assay with AIME metabolic competence (ERTA luciferase; metabolism positive), Deisenroth Lab (AID 2284030; active means hit-call score of the fitted dose curve at least 0.9, where 1 is the maximum)
# Sequence of Estrogen receptor (Homo sapiens) (P03372 whole entry, looked up): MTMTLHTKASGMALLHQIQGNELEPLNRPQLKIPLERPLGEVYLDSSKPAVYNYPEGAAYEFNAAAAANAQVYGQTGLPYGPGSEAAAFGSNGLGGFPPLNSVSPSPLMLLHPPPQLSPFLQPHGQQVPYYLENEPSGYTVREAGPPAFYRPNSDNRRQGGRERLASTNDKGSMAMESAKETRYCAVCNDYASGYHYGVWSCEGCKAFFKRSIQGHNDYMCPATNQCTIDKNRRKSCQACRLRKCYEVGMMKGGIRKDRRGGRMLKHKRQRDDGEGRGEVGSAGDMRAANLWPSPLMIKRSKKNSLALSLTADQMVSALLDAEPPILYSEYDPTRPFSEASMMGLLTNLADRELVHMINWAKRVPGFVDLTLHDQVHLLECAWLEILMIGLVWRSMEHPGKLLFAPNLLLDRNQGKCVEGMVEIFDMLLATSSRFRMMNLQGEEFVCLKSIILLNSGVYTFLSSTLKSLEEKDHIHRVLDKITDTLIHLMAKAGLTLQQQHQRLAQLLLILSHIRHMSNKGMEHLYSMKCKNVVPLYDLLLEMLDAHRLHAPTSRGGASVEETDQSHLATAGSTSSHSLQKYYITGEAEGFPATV
# How it was run: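 AIME metabolism-positive mode: chemicals 0.002 - 200 uM, 2 h with alginate-bound PB/BNF-induced rat S9 → medium to VM7Luc4E2 ERTA, 24 h → luciferase. Positive fit vs 17beta-estradiol; n=4 typical.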
# [4] = CCTE_Deisenroth_AIME_384WELL_CTox_Active: Cytotoxicity Assessment (CTOX) in CCTE's 384-well Estrogen Receptor Transactivation Assay with AIME metabolic competence (metabolism positive), Deisenroth Lab (AID 2284037; active means hit-call score of the fitted dose curve at least 0.9, where 1 is the maximum;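 further: chemicals first conditioned 2 h by alginate-bound induced rat liver S9 before cells; activity means signal loss indicating cell death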)
# How it was run: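 VM7Luc4E2 breast cells received medium pre-incubated 2 h with chemical over alginate microspheres holding induced male Sprague Dawley rat liver S9; viability read 24 h later by protease-substrate fluorescence. Loss of signal, bidirectional fit, 0.002–200 uM.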
# [5] = target: Estrogen receptor (Homo sapiens) (UniProt P03372); experiment: CCTE_Deisenroth_AIME_384WELL_LUC_Inactive: CCTE's 384-well Estrogen Receptor Transactivation Assay without AIME metabolic competence (ERTA luciferase; metabolism negative), Deisenroth Lab (AID 2284038; active means hit-call score of the fitted dose curve at least 0.9, where 1 is the maximum;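 further: hits raise estrogen receptor luciferase signal so potencies reflect agonists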)
# How it was run: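 Metabolism-negative mode: AIME lids stamped in alginate-water, no hepatic S9. 2 h chemical incubation → medium onto VM7Luc4E2 ERTA, 24 h. Readout luciferase luminescence; gain-of-signal fit vs 17beta-estradiol. Conc. 0.002 - 200 uM.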
# [6] = CCTE_Shafer_MEA_acute_burst_number: CCTE's Neural Acute Assay for Single-Electrode Bursts, Shafer Lab (AID 2284013)
# How it was run: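 Burst totals were derived with adaptive spike detection (8x rms threshold) on filtered signals from rat cortical cultures; change relative to pre-treatment baseline after 40-min compound exposure (0.03-40 uM) was fitted in the negative direction against DMSO.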
# [7] = CCTE_Shafer_MEA_acute_burst_duration_mean: CCTE's Neural Acute Assay for Mean Burst Duration, Shafer Lab (AID 2284014);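 further: hits are decreases in mean burst duration relative to DMSO controls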
# How it was run: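 Acute exposure of mature rat cortical networks (DIV 13 or 15) grown on microelectrode arrays to 0.03-40 uM compound. Mean burst duration compared with the 40-min pre-dose baseline over a 40-min post-dose recording at 37 C.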
# [8] = CCTE_Shafer_MEA_acute_per_burst_spike_number_mean: CCTE's Neural Acute Assay for Average Number of Spikes Per Burst, Shafer Lab (AID 2284015);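 further: hits are decreases in mean spikes per burst versus baseline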
# How it was run: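 Primary rat cortical neurons on 48-well MEA plates, treated on DIV 13 or 15 at 0.03-40 uM. Spontaneous activity recorded 40 min before and 40 min after compound at 37 C; percent change in mean spikes per single-electrode burst per well, fitted in the loss direction versus DMSO.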
# [9] = CCTE_Shafer_MEA_acute_interburst_interval_mean: CCTE's Neural Acute Assay for Mean Interburst Interval, Shafer Lab (AID 2284016);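 further: percent change of mean interburst interval versus each well's own pre-dose baseline; curves fitted for decrease in interburst interval relative to DMSO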
# How it was run: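 Primary rat cortical neurons on 16-electrode MEA wells were recorded 40 min at baseline on DIV 13 or 15, then 40 min after compound (0.03-40 uM), at 37 C. Value is percent change in mean interburst interval per well, DMSO as negative control.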
# [10] = CCTE_Shafer_MEA_acute_burst_percentage_mean: CCTE's Neural Acute Assay for Percentage of Spikes in a Burst, Shafer Lab (AID 2284017)
# How it was run: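 Primary rat cortical neurons on 16-electrode MEA wells; 40 min baseline recorded at DIV 13 or 15, then 40 min after compound (0.03-40 uM) at 37 C. Well-mean fraction of spikes in single-electrode bursts; percent change from baseline, DMSO as negative control.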
# [11] = CCTE_Shafer_MEA_acute_burst_percentage_std: CCTE's Neural Acute Assay for Standard Deviation of Burst Percentage, Shafer Lab (AID 2284018);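 further: fitted in the negative direction so actives lower burst percentage SD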
# How it was run: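 Primary rat cortical neurons on 16-electrode MEA wells were recorded 40 min at baseline (DIV 13 or 15), then 40 min after compound (0.03-40 uM), at 37 C. Well value is SD across electrodes of spikes-in-bursts/total spikes; endpoint is percent change, DMSO-referenced.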
# [12] = CCTE_Shafer_MEA_acute_network_burst_percentage: CCTE's Neural Acute Assay for Percentage of Network Bursts, Shafer Lab (AID 2284022);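 further: curves fitted for loss so actives lower network burst percentage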
# How it was run: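 Readout is the fraction of spikes falling in network bursts, expressed as per-well percent change from a 40-min pre-exposure baseline. Primary rat cortical neurons on MEA were exposed to 0.03-40 uM compound on DIV 13 or 15 and recorded for 40 min at 37 C.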
# [13] = CCTE_Shafer_MEA_acute_cross_correlation_area: CCTE's Neural Acute Assay for Area of Cross Correlation, Shafer Lab (AID 2284024);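 further: area under pooled inter-electrode spike cross-correlation near zero lag as percent change from own baseline; curves fitted for loss of cross-correlation area so actives lower synchrony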
# How it was run: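 Plates equilibrated 20 min at 37 C, then 40 min baseline was recorded, compound was added (0.03-40 uM), and a further 40 min was recorded. Wells needed ≥10 active electrodes (≥5 spikes/min) on exposure day.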
# [14] = CCTE_Shafer_MEA_acute_cross_correlation_HWHM: CCTE's Neural Acute Assay for Cross Correlation at Half Width at Half Maximum, Shafer Lab (AID 2284026);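 further: spontaneous network firing of rat primary cortical neurons on multiwell microelectrode arrays; percent change per well from pre-dose baseline in spike cross-correlogram half width; hits are a decrease in cross-correlogram half width relative to DMSO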
# How it was run: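 Rat cortical neuron cultures on microelectrode arrays were equilibrated 20 min at 37 C, recorded 40 min at baseline, then 40 min after compound addition (0.03-40 uM, ≥3 wells). Spikes were detected at 8x rms noise after 300-5000 Hz band-pass filtering.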
# [15] = CCTE_Shafer_MEA_acute_synchrony_index: CCTE's Neural Acute Assay for Synchrony, Shafer Lab (AID 2284027);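 further: network synchrony index of spontaneous spiking in primary rat cortical neurons on MEAs; fitted for loss of signal so actives lower synchrony relative to DMSO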
# How it was run: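 Acute exposure of rat primary cortical neurons (DIV 13 or 15) at 0.03-40 uM. Synchrony index, 40 min before vs after, as % change relative to DMSO control.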
smiles,measurement,setting,value
OCC(O)CO,outcome,[1],inactive
same,outcome,[2],inactive
O=C(O)CC(O)(CC(=O)O)C(=O)O,outcome,[3],inactive
same,outcome,[4],inactive
same,outcome,[5],inactive
C/C=C/C=C/C(=O)O,outcome,[4],inactive
CCc1cc(C2=C(C(=O)O)N(c3ccccc3C(F)(F)F)S(=O)(=O)c3ccccc32)cc2c1OCO2,outcome,[6],inactive
same,outcome,[7],inactive
same,outcome,[8],inactive
same,outcome,[9],inactive
same,outcome,[10],inactive
same,outcome,[11],inactive
same,outcome,[12],inactive
same,outcome,[13],inactive
same,outcome,[14],inactive
same,outcome,[15],inactive
O=C1NC(=O)C(c2ccccc2)(c2ccccc2)N1,outcome,[1],inactive
same,outcome,[2],inactive
CC(=O)OCC(COC(C)=O)OC(C)=O,outcome,[4],inactive
CC(=O)CC(c1ccccc1)c1c(O)c2ccccc2oc1=O (stereo not drawn),outcome,[1],inactive
same,outcome,[2],inactive
same,outcome,[4],inactive
CCCCC(CC)CO (stereo not drawn),outcome,[4],inactive
